Assay results as given in the supplement of paper PMC3334620.
The full ranking holds about 33,000 sequences; the median of “E-score (-0.5 to 0.5)” is about -0.016, and the highest 2% start at about 0.32. This is one part of a sample in which the highest values are shown more often than they occur.

These sequences were tested against T1, Stp1 (UniProt B3LFK1) (assay: PBM E-score (8-mer binding enrichment) (E-score (-0.5 to 0.5)); higher = stronger / more preferred TF binding). Conditions: protein concentration: 200 nM; construct: GST-full length.
T1 sequence: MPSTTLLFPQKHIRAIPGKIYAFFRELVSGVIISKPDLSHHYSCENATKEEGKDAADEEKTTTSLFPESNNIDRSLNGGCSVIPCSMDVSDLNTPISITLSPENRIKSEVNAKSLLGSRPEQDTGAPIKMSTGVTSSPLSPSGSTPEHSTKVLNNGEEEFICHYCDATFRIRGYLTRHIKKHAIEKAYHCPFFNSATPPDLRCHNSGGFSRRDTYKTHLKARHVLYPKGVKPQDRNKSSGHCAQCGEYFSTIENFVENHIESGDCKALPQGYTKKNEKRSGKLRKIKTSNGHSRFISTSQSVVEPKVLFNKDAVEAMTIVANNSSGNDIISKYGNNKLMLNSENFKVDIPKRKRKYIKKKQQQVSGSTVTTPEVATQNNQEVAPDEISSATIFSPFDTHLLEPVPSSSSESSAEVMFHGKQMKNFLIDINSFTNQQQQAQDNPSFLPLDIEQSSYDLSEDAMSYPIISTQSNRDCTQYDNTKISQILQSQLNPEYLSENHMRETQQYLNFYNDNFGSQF
Description: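 Universal 'all 10-mer' protein binding microarrays (Agilent AMADID 015681) probed with GST-tagged S. cerevisiae TFs (full-length or DBD) made by in vitro transcription/translation (PURExpress), about 100-200 nM. Bound TF was detected with fluorescent anti-GST. Each ungapped 8-mer (which stands for itself and its reverse complement) is scored by the PBM enrichment score (E-score), a modified Wilcoxon-Mann-Whitney statistic from -0.5 to +0.5, computed with the Universal PBM Analysis Suite. Scale: above 0.35 generally sequence-specific binding.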

| Sequence | PBM E-score |
| --- | --- |
| AGCTAACC | -0.159 |
| AGCGAACT | 0.00922 |
| CAAGGCGG | 0.101 |
| CCCCCTGC | -0.346 |
| ATATCTAA | 0.0738 |
| CACGGCCC | 0.337 |
| CGCCTCGC | 0.394 |
| AGTGGCAC | 0.209 |
| ACAACAAT | 0.0375 |
| GCCGCACA | 0.452 |
| CAGTCTGA | -0.0528 |
| GGGCGCAC | -0.0463 |
| GGTGCGAC | -0.0804 |
| ACGGCTAA | 0.377 |
| AGCCTCGA | -0.172 |
| GACGCGCA | -0.105 |
| AGGCAATA | 0.227 |
| TAAGTCAA | -0.0101 |
| ATGGCGGG | -0.132 |
| ATCTTGAG | -0.0881 |
| GACAACAA | 0.0779 |
| CCTACATC | -0.191 |
| GAAACGGC | 0.462 |
| GCGTCTAC | -0.155 |
| AGCCCGCC | -0.0384 |
| AGGTAAGC | -0.118 |

| Sequence | PBM E-score |
| --- | --- |
| GAGCCGCC | 0.319 |
| CCTTGCAC | 0.127 |
| TCGTACAA | 0.157 |
| ACGGCGTG | 0.455 |
| GGGCACTA | 0.23 |
| AGCAGGCA | -0.0398 |
| AGGCGGCC | 0.147 |
| AATTCTCC | 0.0125 |
| CACGTGCG | 0.272 |
| ACCCTAGA | -0.227 |
| CCCGGCTA | -0.148 |
| CATTATGG | -0.177 |
| CATCGCCA | 0.0899 |
| AGTTCAAT | -0.0607 |
| ACCGCTCC | -0.223 |
| GAGCGGAA | 0.141 |
| CACGGCAA | 0.469 |
| AGAGCGGC | 0.307 |
| GGGGCACA | 0.0124 |
| AATAAGCC | 0.0484 |
| CCAGCCGC | 0.125 |
| ACGTATGC | 0.00677 |
| GCAGCATA | 0.0149 |
| CACGGCCA | 0.34 |
| CTCCCCTC | -0.3 |
| CGCACGGA | 0.39 |

| Sequence | PBM E-score |
| --- | --- |
| AAGGCATT | 0.322 |
| ATTTCCGG | -0.0307 |
| AACACGGG | 0.116 |
| AAGGCGAC | 0.224 |
| CGCCATCA | -0.144 |
| CCAAACGC | 0.0617 |
| CTGCAGGC | -0.372 |
| AGCATTAC | -0.0767 |
| AAGTGCCG | 0.453 |
| GCCGTACC | 0.46 |
| CAGAGCTG | -0.147 |
| GCATGGCA | 0.375 |
| GCGCGAGA | 0.107 |
| CCTCCAGC | -0.217 |
| GCCGCCGC | 0.424 |
| AATATAAG | 0.32 |
| CCTGGACA | -0.187 |
| ACCGTGTA | 0.0338 |
| CGATGCCC | 0.0311 |
| AAGCTCAT | -0.206 |
| CTTGCCTC | 0.0687 |
| CCATAAAG | -0.0597 |
| CCAATAGG | 0.0256 |
| CTTCAGAC | -0.00198 |
| AATGCCTC | 0.308 |
| GGGCATTA | 0.139 |

| Sequence | PBM E-score |
| --- | --- |
| CATGCGGC | 0.459 |
| GAGCAGAA | -0.0386 |
| ACCGCGGA | -0.0118 |
| GAGGCCCC | -0.125 |
| CAGGTTGA | -0.216 |
| AATTGCCA | -0.00723 |
| AAAGCCGT | 0.386 |
| CTTGCCGC | 0.309 |
| CGCCTTTA | 0.129 |
| AACGATTG | 0.0458 |
| CGGCAGAA | 0.328 |
| CGCGCAAA | 0.198 |
| GGGCGTAC | -0.134 |
| AGACCTCG | -0.157 |
| CGCACTCC | -0.172 |
| GATCCTAA | -0.164 |
| ACGAGGCC | 0.016 |
| CGCGCCTA | 0.313 |
| AGAGTGTC | 0.0784 |
| CTATCTTA | 0.0702 |
| CTGCCGGA | 0.02 |
| CGGCGAGC | 0.307 |
| CACCGACA | 0.0706 |
| ATTTCGCG | 0.177 |
| AGGCACAA | 0.288 |
| CCGTATGC | 0.331 |

| Sequence | PBM E-score |
| --- | --- |
| ACATGCCT | 0.066 |
| TATCTCCA | 0.103 |
| AGAACGCT | -0.11 |
| ACGGCCGT | 0.401 |
| CGAGCTAG | -0.0273 |
| CTGCACCA | -0.199 |
| GCTCAGCC | -0.123 |
| CACCATTC | 0.0105 |
| ACCACGGC | 0.327 |
| CGTGTGGC | 0.353 |
| AAGCGGTC | -0.149 |
| AATGGCGT | 0.161 |
| AGCCCCTG | -0.353 |
| ACCGTGCA | -0.0437 |
| CCGTGCCA | 0.35 |
| GGCTGAAA | 0.103 |
| GATCTTCA | -0.025 |
| GGATGTGA | -0.084 |
| ACCGTGGG | -0.27 |
| ACCGCGCC | 0.3 |
| CCCCGTCA | -0.177 |
| CGGCGTCC | 0.376 |
| ACCGTCCC | -0.184 |
| AACAGTCC | -0.215 |
| GTCGTCAC | -0.0794 |
| TCTTTGCA | 0.165 |

| Sequence | PBM E-score |
| --- | --- |
| ACAAATGC | 0.155 |
| GGCCCGTA | -0.0728 |
| AAGCCCCT | -0.287 |
| ATTCGCCA | 0.0506 |
| GATACGAC | 0.0153 |
| CACCGTAC | 0.121 |
| GCGAGGCA | 0.439 |
| CCATATGG | 0.0408 |
| ACGCGCAG | -0.103 |
| AGGGCAAT | 0.156 |
| GAAGGCAA | 0.218 |
| ATGGCTAG | 0.0312 |
| TCCGTAGA | 0.0858 |
| GAAGCTGC | -0.188 |
| ATGCCTCG | 0.412 |
| CCTCACCA | -0.0872 |
| CACTCTGC | -0.129 |
| AGGCACCC | -0.00944 |
| AAGGCGTC | 0.296 |
| CGCCGTCC | 0.443 |
| GCCGCTTA | 0.39 |
| GGACGGCC | 0.16 |
| CCGCGCTA | 0.289 |
| ATGCGCCG | 0.413 |
| GCGGCATA | 0.435 |
| GTTCAAAA | 0.185 |

| Sequence | PBM E-score |
| --- | --- |
| CGAACCTC | -0.0892 |
| CGTAAGGA | -0.0941 |
| GCCGAGGA | 0.0308 |
| ATAGGGAC | -0.211 |
| CGGCGCCG | 0.484 |
| GGGCACGA | 0.133 |
| GGCGCCCC | 0.284 |
| GGCAAAAC | 0.254 |
| CTAACAGC | 0.0206 |
| AAGCCGTC | 0.296 |
| ATACGGGC | -0.0186 |
| CAGACGGC | 0.42 |
| ACCGTAGA | 0.0293 |
| GGCACCGA | 0.356 |
| CCACCCGG | -0.218 |
| TACTGTGA | -0.14 |
| TGGCTCAA | 0.00085 |
| CCTCTACC | -0.24 |
| CCACGGAA | 0.198 |
| ACGTGTCA | -0.0154 |
| AGAATCTC | -0.0977 |
| AGTAGACA | 0.0181 |
| AAGCGCTT | 0.0783 |
| GCCGTTGA | 0.383 |
| AAAGGACC | 0.0732 |
| GCAGACCC | -0.107 |

| Sequence | PBM E-score |
| --- | --- |
| GACGCGAC | -0.0598 |
| CCCGTGCA | 0.0223 |
| GAGGCAGC | 0.0343 |
| AGTTGGGG | -0.209 |
| GCCGTCCA | 0.364 |
| AGTCGCCC | -0.174 |
| AGGCACAG | 0.133 |
| GGGCGCTA | 0.0956 |
| ACCGCCGG | -0.0408 |
| GAGGCGCC | 0.414 |
| GGCGCGCA | 0.318 |
| GCCTAGCC | 0.0204 |
| GTCGGCGA | -0.0125 |
| CCATTAGG | -0.209 |
| ACGTGCGA | 0.00881 |
| AACGGGGG | -0.316 |
| TATTGCGA | 0.165 |
| AGGCGCCG | 0.462 |
| CGACGGCA | 0.299 |
| AGTCATTG | -0.381 |
| ACCTGGAT | -0.266 |
| GCCGTTCC | 0.432 |
| GTTGAATA | 0.0719 |
| AGAGGCAT | 0.242 |
| GCGGCAAC | 0.384 |
| CTGGGAAC | 0.0375 |

| Sequence | PBM E-score |
| --- | --- |
| GTAGATGA | 0.0463 |
| CGACTGCG | -0.098 |
| ACCGCCAT | 0.0869 |
| ACTGGCAT | -0.0932 |
| ACTTTTTA | 0.157 |
| CAAGGCAG | 0.0951 |
| AATTTGCA | -0.0371 |
| TATCAATA | 0.0831 |
| CCGTACAA | 0.35 |
| CCGCCGTC | 0.255 |
| AGCTACCG | -0.16 |
| CATACGGC | 0.472 |
| CCGAACGC | 0.226 |
| ATCAATGG | -0.0372 |
| CTCTTACC | 0.201 |
| GTGCTAAC | -0.0443 |
| GGCCACAC | 0.0354 |
| CCCCTTAA | -0.172 |
| AGGCGCAA | 0.279 |
